# In PubChem BioAssay (Tox21):
# Where “and” joins values, the source holds several entries; their conditions need not be identical. Identical values can stand only once. Results filed as inconclusive are left out. Where a call stands in place of a potency, no number is given. A structure can be active in one record and inactive in another. Calls of active or inactive are those of the source. Calls follow the shape of the dose curve; as a rule, active = well fitted activation curve with a large enough effect in the repeat runs; inconclusive = weak or mixed curves; inactive = flat fitted curve, though single readings scatter.
# Test: A CellTox Green Cytotoxicity Assay to monitor cytotoxicity in HepG2 cells - 8 hour (AID 1224890); also: nearly all actives have a fitted effect of over 45% in size
# Conditions: CellTox Green fluorescence; series mostly up to 76.8 µM; cytotoxicity increase: at the top concentration
# Excerpt: National Center for Advancing Translational Sciences [NCATS]
# NIH Chemical Genomics Center [NCGC]
# U.S. Environmental Protection Agency [EPA]
# National Institutes of Environmental Health Sciences [NIEHS]
# National Toxicology Program [NTP]
# Cell-based models are critical for drug discovery. Determining the natural cytotoxic effects resulting from test compounds is an essential research activity. A CellTox Green Cytotoxicity Assay to monitor cytotoxicity in real time of continues cell culture during 40 hours of the compound treatment was used to screen Tox21 10K library compounds in HepG2 cells. CellTox Green Cytotoxicity Assay is a nonlytic, homogeneous, biofluorescent method to measure cytotoxicity in cell culture after experimental manipulation. The assay system uses a proprietary asymmetric cyanine dye that is excluded from viable cells but preferentially stains the dead cell's DNA. […] Viable cells produce no appreciable increases in fluorescence. Therefore, the fluorescence signal produced by the binding interaction with dead cell DNA is proportional to cytotoxicity.
# The mixture of HepG2 cell suspension and reagents were dispensed at 600cells/6 ul/well in 1536-well tissue culture treated black solid bottom plates using a Multidrop dispenser. After the assay plates were incubated at a 37 C/5% CO2 incubator for 5 hours, 23 nL of compounds dissolved in DMSO, positive and negative controls was transferred to the assay plate by a pintool work station. The plates were incubated at 37 C for 40 hours. The fluorescence intensity were measured at 0h, 8h, 16h, 24h, 32h and 40h time points using ViewLux plate reader during compound treatment.
# Potency is read from the fitted curve at half-maximal effect.
SMILES,Potency,cytotoxicity increase
c1ccc(C2CO2)cc1 (stereo not given),inactive,
O=[N+]([O-])c1ccc(Cl)c([N+](=O)[O-])c1,61.7 µM (active),
CCOP(=S)(OCC)SCSC(C)(C)C,inactive,
ClC(Cl)=C(Cl)C(Cl)=C(Cl)Cl,inactive,
CCCCCCCCCc1ccc(O)cc1,,25.7% (inactive)
CS(=O)(=O)NC(=O)c1cc(Oc2ccc(C(F)(F)F)cc2Cl)ccc1[N+](=O)[O-],inactive,
O=C1Nc2ccc(Cl)cc2C(c2ccccc2)=NC1O (stereo not given),inactive,
O=P(OCCCl)(OCCCl)OCCCl,inactive,
C[C@]12CCC(=O)C=C1CC[C@@H]1[C@@H]2CC[C@@]2(C)[C@H]1CC[C@]2(C)O,22.1 µM (active) and inactive,
CC(C)(O)C(=O)Nc1ccc([N+](=O)[O-])c(C(F)(F)F)c1,inactive,
COc1ccc(C=O)cc1OC,inactive,
Oc1ccc(Cl)cc1Cl,inactive,
Cc1cc(Cl)ccc1N=CN(C)C,inactive,
C[N+](C)(C)CC(=O)[O-],inactive,
Nc1ccc([N+](=O)[O-])cc1N,inactive,
N#Cc1c(Cl)c(Cl)c(Cl)c(C#N)c1Cl,48 µM (active) and 13.8 µM (active),
CCCCSP(=O)(SCCCC)SCCCC,inactive,
Cc1cccc(N=Nc2ccc(N(C)C)cc2)c1,inactive,
Clc1ccccc1-c1nnc(-c2ccccc2Cl)nn1,inactive,
CCC[CH2][Sn]([Cl])([CH2]CCC)[CH2]CCC,3.47 µM (active) and 1.95 µM (active),

SMILES,Potency,cytotoxicity increase
Oc1ccc(Cl)cc1Cc1ccccc1,inactive and 31.3 µM (active),
C=CC(=O)OCC(CC)(COC(=O)C=C)COC(=O)C=C,inactive,
CC(C)Nc1ccc(Nc2ccccc2)cc1,inactive and 49 µM (active),
NN=C(N)N,inactive,
COc1ccc(O)c(C(C)(C)C)c1,inactive,
CC(C)CON=O,inactive,
CCOC(=O)c1ccccc1N,inactive and 49 µM (active),
CC1=C(C(=O)Nc2ccccc2)SCCO1,inactive,
COc1ccc(CO)cc1,inactive,
Cl,inactive,
O=C(O)c1nn(Cc2ccc(Cl)cc2Cl)c2ccccc12,inactive and 95.2 nM (active),
CNC(=O)CSP(=S)(OC)OC,inactive,
CSc1nc(NC(C)C)nc(NC(C)C)n1,inactive,
[Cl-].[Cl-].[Cl-].[Fe+3],inactive,
O=NN(c1ccccc1)c1ccccc1,inactive,
CC(C)(C#N)N=NC(C)(C)C#N,inactive,
CCCCOCCOC(C)=O,inactive,
CCNCC,inactive,
CC(C)(O)C#N,inactive,
COP(=S)(OC)Oc1ccc(Sc2ccc(OP(=S)(OC)OC)cc2)cc1,inactive,
